# Compound activity: PubChem BioAssay, National Center for Advancing Translational Sciences (NCATS)
# BAZ2B block = qHTS Assay for Inhibitors of BAZ2B. Bromodomain adjacent to zinc finger domain protein 2B (Homo sapiens), Q9UIF8. AlphaScreen BAZ2B-H3K14Ac peptide displacement. Potency, µM (titrated, usually from 114 µM), for the others: at the highest dose activity change, negative = inhibition, actives largely listed as inhibitors. 360,000 compounds, 4.4% hits; note: % is set by controls: 0 for no effect and ±100 for the full control effect; nearly all actives have a fitted effect of over 60% in size
#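 AlphaScreen displacement of biotin-H3(5-23)K14Ac peptide (50 nM final) from BAZ2B (50 nM final) in PBS pH 7.4, 0.01% Tween-20; complex preformed 30 min RT, then compounds (top 110 uM) 30 min RT, beads 20 min dark.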
# PLK1 PBD block = qHTS for Inhibitors of PLK1-PDB (polo-like kinase 1 - polo-box domain): Primary Screen; Plk1 PBD binding of FITC phosphopeptide, fluorescence polarization; Serine/threonine-protein kinase PLK1 (Homo sapiens), P53350; Potency, µM, for inactives: max response, negative = inhibition, most hits filed as inhibitors; 360,000 compounds, 2.8% hits; AID 720504, 2013; note: series mostly up to about 57 µM; % is set by controls: 0 for no effect and ±100 for the full control effect; nearly all actives have a fitted effect of over 65% in size
# L3MBTL1 inh = qHTS Assay for the Inhibitors of L3MBTL1; Lethal(3)malignant brain tumor-like protein 1 (Homo sapiens), Q9Y468; AlphaScreen L3MBTL1–H3K9me1 peptide binding; Potency, µM (titrated, usually from 57.1 µM), for inactives: at the highest dose activity, negative = inhibition, hits mostly inhibitors; 230,000 compounds, 0.66% hits; AID 485360, 2010; note: % is set by controls: 0 for no effect and ±100 for the full control effect; nearly all actives have a fitted effect of over 60% in size
#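 L3MBTL1 (50 nM) pre-complexed 30 min with biotinylated H3(1-15)K9me1 peptide (75 nM), then compounds added for 30 min at room temperature; AlphaScreen streptavidin donor/nickel chelate acceptor beads (10 ug/mL final) read after 30 min dark incubation.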
# VDR inh = Inhibitors of the vitamin D receptor (VDR): qHTS. Potency, µM, for inactives: max response, negative = inhibition, actives largely listed as inhibitors. AID 504847, 2011. VDR-SRC2-3 peptide fluorescence polarization, 2 h. 400,000 compounds, 0.93% hits. Vitamin D3 receptor (Homo sapiens), P11473; note: % is set by controls: 0 for no effect and ±100 for the full control effect
#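 FP read-out; VDR + SRC2-3 coactivator peptide; 23 nl compound by pintool; 2 h RT incubation; reagents held at 4 deg C, protected from light.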
# JMJD2A Tudor = qHTS Assay for Inhibitors of JMJD2A-Tudor Domain; 390,000 compounds, 4.4% hits; Lysine-specific demethylase 4A (Homo sapiens), O75164; AlphaScreen JMJD2A-Tudor / H3K4me3 peptide binding; Potency, µM (highest dose often 114 µM), without a hit: top-dose activity change, negative = inhibition, usual class: inhibitors; note: % is set by controls: 0 for no effect and ±100 for the full control effect; nearly all actives have a fitted effect of over 50% in size
# Target sequence (O75164 whole entry, looked up, the tested form may be a part): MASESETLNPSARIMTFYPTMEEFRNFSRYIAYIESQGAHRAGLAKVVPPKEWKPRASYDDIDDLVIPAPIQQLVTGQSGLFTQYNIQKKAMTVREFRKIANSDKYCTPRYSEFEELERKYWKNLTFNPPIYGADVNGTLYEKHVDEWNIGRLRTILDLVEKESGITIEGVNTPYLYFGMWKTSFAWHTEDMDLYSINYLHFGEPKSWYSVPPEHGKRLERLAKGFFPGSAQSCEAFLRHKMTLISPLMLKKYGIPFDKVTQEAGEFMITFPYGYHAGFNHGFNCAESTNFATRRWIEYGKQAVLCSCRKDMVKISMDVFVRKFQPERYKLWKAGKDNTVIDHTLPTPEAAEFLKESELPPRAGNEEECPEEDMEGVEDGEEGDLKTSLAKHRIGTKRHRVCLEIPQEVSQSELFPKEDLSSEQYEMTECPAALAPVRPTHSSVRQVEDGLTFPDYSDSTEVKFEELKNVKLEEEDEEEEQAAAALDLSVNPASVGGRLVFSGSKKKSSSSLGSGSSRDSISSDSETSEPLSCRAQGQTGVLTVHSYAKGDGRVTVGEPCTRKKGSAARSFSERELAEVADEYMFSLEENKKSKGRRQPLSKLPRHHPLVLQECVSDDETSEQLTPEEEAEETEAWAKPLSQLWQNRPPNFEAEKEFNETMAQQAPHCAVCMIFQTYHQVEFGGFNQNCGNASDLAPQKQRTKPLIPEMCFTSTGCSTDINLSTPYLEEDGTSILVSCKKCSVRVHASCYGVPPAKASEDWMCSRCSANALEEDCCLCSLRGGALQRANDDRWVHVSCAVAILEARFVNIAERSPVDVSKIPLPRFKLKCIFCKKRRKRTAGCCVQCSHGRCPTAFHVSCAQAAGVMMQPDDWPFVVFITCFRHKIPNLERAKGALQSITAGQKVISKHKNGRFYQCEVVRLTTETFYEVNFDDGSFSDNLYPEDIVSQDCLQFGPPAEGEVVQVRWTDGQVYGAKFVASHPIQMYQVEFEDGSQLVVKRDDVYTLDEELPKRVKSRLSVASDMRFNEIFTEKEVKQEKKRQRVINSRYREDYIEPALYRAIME
# HP1b chromo inh = HTS for Inhibitors of HP1-beta Chromodomain Interactions with Methylated Histone Tails; Chromobox protein homolog 1 (Homo sapiens), P83916; AlphaScreen HP1-beta / biotin-H3K9me3 peptide binding; Potency, µM (top dose mostly 114 µM), without a hit: at the top dose activity change, negative = inhibition, most hits filed as inhibitors; 390,000 compounds, 0.56% hits; note: nearly all actives have a fitted effect of over 70% in size
#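 Compound inhibition of the preformed complex between 50 nM HP1-beta and 50 nM biotinylated H3K9me3 peptide was read by AlphaScreen. Buffer was PBS pH 7.4 with 0.01% Tween-20. Incubations ran 30 min at room temperature, with 10 ug/mL donor/acceptor beads.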
# An asterisk follows results filed as active; ? = inconclusive; nt = no result given; [ ] = dose if it differs, or a comment. This is a sample that favours compounds with a hit; in the whole collection about 6.9% have one here. Calls come from the whole dose curve; as a rule, active = well fitted curve in the direction sought with a large enough effect; inconclusive = small, poorly fitted or top-dose-only effect, or another doubt; inactive = no such curve, though single readings can be large; an effect the other way counts as inactive or inconclusive. Potency is the fitted concentration of half-maximal effect.
SMILES,BAZ2B block,PLK1 PBD block,L3MBTL1 inh,VDR inh,JMJD2A Tudor,HP1b chromo inh
CC(=O)/C(=N/Nc1cccc(C)c1)N1CCOCC1,?,-8%,nt,1%,89µM*,6%
Cc1cc(OCCCCNC(C)C)cc(C(C)C)c1,?,2%,12%,3%,18µM*,?
Cc1nc2ccccc2n1-c1ccccc1,13%,1%,2%,3%,3%,34%
COc1ccc(S(=O)(=O)Cc2ccc(C(=O)NC(C)C)o2)cc1,8%,21µM*,4%,?,?,20%
COc1cccc(CN2CCN(S(=O)(=O)c3ccccc3)CC2)c1OC,nt,0%,nt,2%,28µM*,?
O=C(CNS(=O)(=O)c1c(Cl)cccc1Cl)OCC(=O)c1ccc[nH]1,79µM*,-3%,-23%,2%,-27%,16%
CC1=NN(c2ccccc2)C(=O)C1c1ccccc1 (centres undefined),-32%,-6%,-2%,-6%,-34%,-5%
COc1ccc(NC(=O)CSc2nc3cc(OC)c(OC)cc3c3nc(-c4ccccc4)nn23)cc1Cl,nt,nt,nt,-21%,-18%,47%
CC1CCCN(c2cc3c(cc2F)c(=O)c(S(=O)(=O)c2cccc(Cl)c2)cn3C)C1 (centres undefined),2%,nt,nt,5%,2%,15%
CCC1CCCCN1CC(O)COCc1cccc(OC)c1 (centres undefined),-16%,-12%,nt,13%,-8%,-8%
C[C@@H]1CN([C@H](C)CO)C(=O)CCCn2cc(nn2)CO[C@H]1CN(C)C(=O)Nc1cccc(Oc2ccccn2)c1,nt,-16%,nt,nt,nt,nt
Cn1c(-c2csc(-c3ccccc3)n2)n[nH]c1=S,-18%,-26%,32%,-9%,28µM*,-5%
Cc1cccc(S(=O)(=O)Nc2cccc3c2C(=O)c2ccccc2-3)c1,3%,10%,-5%,-10%,-17%,7%
Cc1ccc(SC[C@H](C)CN2CC[C@H](NC(=O)OCc3ccccc3)CCC2=O)cc1,-33%,1%,1%,1%,-13%,38%
COc1cccc(-n2cn[nH]c2=S)c1,4%,0%,nt,-14%,?,31%
CC(C)C[C@@H](CNCC(=O)[C@H](Cc1ccccc1)NC(=O)c1[nH]cnc1C(=O)N[C@H](CN)CC(C)C)NC(=O)c1nc[nH]c1C(=O)N[C@@H](CC(=O)O)C(=O)O,nt,34µM*,nt,?,28µM*,37%
CC(=O)N1c2ccc(S(=O)(=O)NCC3CCC(C(=O)Nc4ncccc4C)CC3)cc2CC1C (centres undefined),-23%,21µM*,nt,?,-18%,1%
Cc1[nH]n(-c2ccccc2)c(=O)c1C=Nc1ccc(S(=O)(=O)Nc2nccs2)cc1,?,24µM*,nt,3%,?,?
FC(F)(F)c1cnc(-n2cc[nH]c2=S)c(Cl)c1,13%,-14%,nt,9%,79µM*,29%
COc1ccccc1N=Nc1[nH]c2ccc(C)cc2c1O,50µM*,3%,-10%,2%,?,-1%
CN(Cc1ccccc1)Cc1nc2c([nH]1)c(=O)[nH]c(=O)n2C,11%,-6%,-2%[11.4 µM],0%,1µM*,16%
COC(=O)[C@]1(C)N[C@H](CN(C)C(=O)Nc2ccc(OC)cc2)[C@@H]2C(=O)N(Cc3ccccc3)C(=O)[C@@H]21,nt,-10%,-3%,7%,-12%,78%
COc1ccc(C2c3[nH]c4ccccc4c3CCN2C(=O)c2ccccc2C(C)=O)c(F)c1 (centres undefined),-11%,-3%,-5%,-1%,?,2%
Cn1c(=S)n(C)c2ccccc21,-18%,-1%,-8%,6%,8%,62%
O=S1(=O)N=C(Nc2nncs2)c2ccccc21,56µM*,24µM*,nt,-24%,?,-17%
SMILES,BAZ2B block,PLK1 PBD block,L3MBTL1 inh,VDR inh,JMJD2A Tudor,HP1b chromo inh
COc1ccc(-c2ccc(N(C)C)cc2)cc1C1C2C=CCC(C)C2C(=O)N1Cc1ccccc1 (centres undefined),nt,nt,nt,-4%,7.1µM*,-24%
CCOC(=O)CSc1nc2cc3c(cc2c(=O)n1CCCC(=O)NCCc1ccc(OC)c(OC)c1)OCO3,-3%,nt,nt,4%,-8%,47%
COc1ccc(OC)c(-c2nnc3n2N=C(c2ccc(OC)c(OC)c2)CS3)c1,-29%,nt,1%,-21%,-19%,37%
COC(=O)c1ccc(OCCCCN(C)Cc2ccccc2)cc1,56µM*,2%,0%,-1%,32µM*,?
CCCCCCC1CC(CCc2nc(=S)[nH][nH]2)C(=O)O1 (centres undefined),0%,?,-1%,?,32µM*,-17%
NCc1cn(Cc2ccccc2)nc1-c1ccccc1,nt,nt,nt,-9%,-16%,22%
CSc1ccc(CCNC(=O)c2sc3ncccc3c2-n2cccc2)cc1,-26%,nt,nt,5%,-29%,0%[57 µM]
Cc1ccc(OCC(O)CN2CC3(C)CC2CC(C)(C)C3)cc1 (centres undefined),?,-6%,8%,-22%,1.1µM*,?
O=C(N/N=C/c1ccc(O)c(O)c1)N/N=C/c1ccc(O)c(O)c1,32µM*,-10%,nt,-28%,11µM*,35µM*
C/C(CCc1oc2ccc(Cl)cc2c1-c1ccc(C)o1)=N\O,?,-18%,52%,-1%,89µM*,?
CCOC(=O)C1CCCN(c2c(NCCCN(CC)c3cccc(C)c3)c(=O)c2=O)C1 (centres undefined),-30%,24µM*,-3%,-14%,-12%[11.4 µM],-26%
COCCCNC(=O)c1ccccc1C(F)(F)F,-21%,15µM*,nt,?,-10%[11.4 µM],-5%
S=c1[nH]c2ccccc2n1CCOc1ccccc1,12%,19µM*,25%,?,?,-24%
COc1ccc(C(=O)N/N=C/c2sc3ccccc3c2O)cc1,45µM*,58%,1%,-20%,?,-3%
COc1ccccc1CNS(=O)(=O)c1ccc(F)c(C(=O)Nc2cc(Cl)ccc2OC)c1,2%,nt,nt,18%,-25%,38%
